# ± gives the standard deviation.
# Test system: EfPiwi piRISC loaded with piRNA #1 (26 nt)
# Assay: pre-steady-state target cleavage rate (min^-1); auxiliary factor: 500 nM Ephydatia muelleri Gtsf1; guide: piRNA #1 5'p-UGAGGUAGUAGGUUGUAUAGUAUCCA; MIWI and MILI are mouse PIWI proteins and EfPiwi is from a freshwater sponge; tags in brackets are library labels; higher = faster piRNA-guided slicing of the target
# Description: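 Cleave-'n-Seq: a library of target RNAs (target site in constant flanks) at […] was incubated with 1 nM active freshwater sponge Ephydatia fluviatilis Piwi piRISC (synthetic 5'-monophosphorylated piRNA guide) with or without 500 nM EmGtsf1 at 33 °C for 1 min to 16 h. Uncleaved targets were sequenced and the pooled three trials fitted to a burst-and-steady-state model to give the pre-steady-state cleavage rate (min^-1). Sequence is the target site only. Fits with R² ≤ 0 are excluded.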
row,Sequence,pre-steady-state target cleavage rate
1,GGAGACGAUACUAUACAACCUACUACGACA,0.0045 ± 0.0019
2,GGAGAGGAUACAAUACAUCCUACUACCUCA,0.00771 ± 0.0035
3,GGAGACGAUACUAUACAACCUACUAUCCUCA,0.0049 ± 0.0014
4,GGAGAGGAAUGUAUACAACCUACUACCUCA,0.0061 ± 0.0042
5,GGAGACCAUACUAUUCAACGUACUACCUCA,0.00247 ± 0.0019
6,GGAGAGGAUACUAUACAACCUACCUACCUCA,0.00412 ± 0.0014
7,GGAGACGAUACUUAACAACCUACUACCUCA,0.00683 ± 0.0038
8,GGAGACGAUACUAUACAACCUACUAGGAGA [g6:g24:cont:t1A],0.00317 ± 0.0021
9,GGAGACCAUACUAUACAACCUAGUAGCUCA,0.00225 ± 0.0017
10,GGAGACCAUACUAUACAACCUGCUACCUCA,0.0759 ± 0.029
11,GGAGACCAUAGUAUACAUCCUACUACCUCA,0.00617 ± 0.0032
12,GGAGUGGAUACUAUAGAAGCUACUACCUCA,0.00277 ± 0.0019
13,GGAGUGGAUUGAAUACAACCUACUACCUCA,0.00637 ± 0.0044
14,GGAGACCUAACUAUACAACGUAGUACCUCA,0.00322 ± 0.0027
15,GGAGACCAUACUAUACAACCUAGCUACCUCA,0.00373 ± 0.0029
16,GGAGACCUUACUAUACAACCUACUACCUCG [g2:g22:cont:t1G],0.062 ± 0.022
17,GGAGAGGAUACUAUACAACCUAGUACCUGA,0.00379 ± 0.0015
18,GGAGACGAUACUUUACAACCAACUACCUCA,0.00358 ± 0.0022
19,GGAGAGGUUACUAUACAAGCUACUACCUCA,0.0046 ± 0.0021
20,GGAGACCAUACUAUUCAACCUACUUCCUCA,0.00483 ± 0.0048

row,Sequence,pre-steady-state target cleavage rate
1,GGAGUGGAUACUAUACAACCUAGUACCUGA,0.00271 ± 0.001
2,GGAGAGGAAACUAUACAACCUACUACGUCA,0.00364 ± 0.0025
3,GGAGUGGAUUACUAUACAACCUACUACCUCA,0.00938 ± 0.0037
4,GGAGACCAUACUAUACAAGCCUACUACCUCA,0.00453 ± 0.0032
5,GGAGACGAUACUAUACACCUACUACCUCA,0.0134 ± 0.0055
6,GGAGACCUAACUAUACAACCUACUACGUCA,0.00274 ± 0.0023
7,GGAGACCUAACUAUACAACCUACGACCUCA,0.00261 ± 0.0025
8,GGAGACGAUACUAUAGAACCUACUACCUCA,0.00433 ± 0.0017
9,GGAGAGGAUACUAUACAACCUACAACCUGA,0.00332 ± 0.0014
10,GGAGACCAUACUAUACUACCUACUACCACA,0.0069 ± 0.0053
11,GGAGACCUAUCUAUACUACCUACUACCUCA,0.00437 ± 0.0031
12,GGAGACCAUACUAUACAUCCUACUACCACA,0.00302 ± 0.0024
13,GGAGACGAUACUAUACAACCUUGUACCUCA,0.00308 ± 0.002
14,GGAGAGGAUACUAUACAACCUACUUGGUCA,0.00425 ± 0.0034
15,GGAGUCGAUUCUAUACAACCUACUACCUCA,0.00723 ± 0.0043
16,GGAGUGGAUACUAUACUACGUACUACCUCA,0.00381 ± 0.0021
17,GGAGACCAUACUAUACAACCAACUUCCUCA,0.00509 ± 0.0046
18,GGAGAGCAUACUAUACAAGCUACUACCUCA,0.00318 ± 0.0023
19,GGAGUGGAUACUAUACAACCCUACUACCUCA,0.00375 ± 0.0023
20,GGAGACGAUACUAUACAACCUACGUACCUCA,0.00418 ± 0.0019

# Reference: the supplement of paper PMC10338343
